sEH act = activators of human soluble epoxide hydrolase; P34913; purified human sEH enzymatic activity, activator screen; activation, % at 2 µM; actives 0.04% (n = 91,000); in the data active = activation above about 37%
Target sequence (P34913 whole entry, looked up): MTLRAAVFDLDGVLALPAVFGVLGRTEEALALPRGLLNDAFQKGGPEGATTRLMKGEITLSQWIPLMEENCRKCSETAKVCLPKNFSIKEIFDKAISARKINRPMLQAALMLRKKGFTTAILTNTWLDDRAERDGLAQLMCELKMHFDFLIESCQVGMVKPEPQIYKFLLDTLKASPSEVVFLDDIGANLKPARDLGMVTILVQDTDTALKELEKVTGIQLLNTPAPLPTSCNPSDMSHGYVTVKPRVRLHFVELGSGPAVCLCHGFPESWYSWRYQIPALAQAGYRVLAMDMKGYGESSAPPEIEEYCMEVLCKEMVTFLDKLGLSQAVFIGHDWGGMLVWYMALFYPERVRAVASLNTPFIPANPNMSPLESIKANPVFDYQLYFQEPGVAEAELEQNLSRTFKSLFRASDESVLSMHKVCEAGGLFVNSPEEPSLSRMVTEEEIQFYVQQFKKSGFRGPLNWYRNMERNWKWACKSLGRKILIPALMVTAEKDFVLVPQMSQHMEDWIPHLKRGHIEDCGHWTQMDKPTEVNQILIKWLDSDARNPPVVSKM
CYP2C19 inh = blocks human cytochrome P450 2C19. CYP2C19 Supersomes, luciferin-H EGE luminescence, 30 min. inhibition, % at 5 µM. actives 21% (n = 96,000);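 active = CYP2C19 inhibition above a set limit at 5 µM in the primary screen, cut at about 50% in these data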
sEH inhibitor = soluble epoxide hydrolase (human) inhibition; P34913; actives 0.34% (n = 91,000); AID 707; recombinant human sEH enzymatic activity assay; inhibition, % at 2 µM; in the data active = inhibition above about 80%
CYP2C9 activ = activators of human CYP2C9; P11712; recombinant CYP2C9, luciferin-H conversion, luminescence; hits give high values; factor 1 = untreated enzyme, 0 = blocked; activation factor at 5 µM; actives 1.4% (n = 96,000);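 active = activation factor of 2 or more for CYP2C9 at a 5 µM dose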
CYP2C9 inh = inhibitors of human CYP2C9; P11712; CYP2C9 Supersomes, luciferin-H conversion, luminescence; inhibition, % at 5 µM; actives 20% (n = 96,000); AID 777;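 active = blocking of liver enzyme CYP2C9 beyond about 50% at 5 µM, limit read from the data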
CYP2C19 act = activators of human cytochrome P450 2C19 | 96,000 tested, under 10 active | P33261 | activation factor at 5 µM | recombinant CYP2C19, luciferin-H EGE luminescence; hits give high values; 0 = fully inhibited enzyme, 1 = untreated enzyme | AID 1025;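 active = activation factor of at least 2 at 5 µM in the primary screen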
Hits are given with their value; n = inactive; x = no result shown. Most compounds without a hit are left out; they make up all but 27% or so of the library.

SMILES	sEH act	CYP2C19 inh	sEH inhibitor	CYP2C9 activ	CYP2C9 inh	CYP2C19 act
O=C(c1cccc(Br)c1)N1CCN(C(=O)N2CCCCC2)CC1	n	77	n	n	61	n
Cn1nc(C(=O)NCc2ccc(F)cc2)c2ccccc2c1=O	n	x	n	x	x	x
CCOc1c(CNCCNC(=O)c2nonc2N)cccc1OC	n	74	n	n	n	n
O=C1Nc2ccccc2OC1CC(=O)N1CCOCC1 (stereo unspecified)	x	n	x	n	n	n
Cc1noc(C)c1CSc1nnc(-c2ccncc2)n1-c1ccc(Cl)c(Cl)c1	n	84	n	n	59	n
c1cc(-c2nnc(-c3ccncc3)o2)ccn1	n	66	n	n	n	n
C=CCSc1nnc2c(n1)OC=Nc1ccc(Br)cc1-2	n	53	n	n	60	n
CCOC(=O)CNC(=O)c1sc2ncnc(N3CCc4ccccc4C3)c2c1C	n	79	n	n	98	n
C=C(C)CN1C(=O)c2ccccc2C1=O	n	n	n	n	n	n
CCOC(=O)c1sc(=S)n(-c2ccc3c(c2)OCO3)c1N	x	64	x	n	n	n
O=C(NC1CC2CCC(C1)N2C(=O)NCc1ccccc1)C1CC1 (stereo unspecified)	n	n	n	n	n	n
CC(C)Nc1nc(SCC(=O)Nc2ccccc2)nc(N2CCOCC2)n1	n	81.7	n	n	84.2	n
Cc1ccc(C2C(C(=O)c3cccs3)=C(O)C(=O)N2CCN2CCOCC2)o1 (stereo unspecified)	n	n	n	n	n	n
CCC(C)NC(=O)c1c(C)cc(=O)oc1C (stereo unspecified)	n	n	n	n	n	n
CCCCN1C2=NCCCN2c2ccccc21	n	n	n	n	n	n
Cc1ccc(Oc2c(C=O)c3ccccc3n2C)cc1	n	68	n	n	n	n
CN(C)S(=O)(=O)N(CC(=O)Nc1ccccc1)c1ccccc1	n	x	n	x	x	x
O=C(Nc1ccc(Cl)cc1)N(CCCN1CCOCC1)Cc1cccs1	n	83.6	n	n	n	n
CC1CCCC(NC(=O)c2cn(C)c3ccc(S(=O)(=O)N4CCCC4)cc3c2=O)C1C (stereo unspecified)	x	n	x	n	73	n
CC(C)(C)c1ccc(C(=O)NCc2cccnc2)cc1	x	58.8	x	n	68.9	n
CN1CC(=O)N(CCOc2ccccc2)C1=O	x	n	x	n	n	n
CN(Cc1ccccc1)C(=O)c1cc2ccccc2o1	n	94	n	n	n	n
COc1ccc(-n2c(SCC(N)=O)nnc2-c2ccccc2F)cc1	n	x	n	x	x	x
COc1ccc(CNC(N)=O)cc1	n	x	n	x	x	x
Cc1cc(=O)oc2cc(OCC(O)CN3CCc4ccccc4C3)ccc12 (stereo unspecified)	n	65	n	n	100	n
SMILES	sEH act	CYP2C19 inh	sEH inhibitor	CYP2C9 activ	CYP2C9 inh	CYP2C19 act
Cc1nc2ccc(NC(=O)N3CCOCC3)cc2s1	n	n	n	n	n	n
CC1(C)NC(=O)N(CCOCCOc2c(Cl)cc(Cl)cc2Cl)C1=O	n	56	n	n	n	n
CC1Cc2nc(SCC(=O)N3CCCC3)n(C)c(=O)c2S1 (stereo unspecified)	x	n	x	n	n	n
CSc1ccccc1-c1nnc(-c2ccccc2)o1	n	n	n	2.4	n	n
COc1ccc(-c2csc(Nc3cccnc3)n2)cc1OC	n	79.1	n	n	n	n
COc1ccc2nc(NC(=O)C(NS(=O)(=O)c3cccc4nsnc34)C(C)C)sc2c1 (stereo unspecified)	n	n	n	n	74	n
CC(C)(C)c1ccc(-c2nc(C#N)c(NCc3ccncc3)o2)cc1	n	n	n	n	67	n
Cc1nn(C(=O)C(C)N2C(=O)c3ccccc3C2=O)c(C)c1Br (stereo unspecified)	n	n	n	n	n	n
O=C(CSc1nnc(-c2cccc(S(=O)(=O)N3CCCCC3)c2)o1)NCCC1=CCCCC1	x	n	x	n	n	n
Cc1ccc(C)c(-n2nnnc2SCC(=O)NCCC2=CCCCC2)c1	n	76	n	n	n	n
CCCCCCCCCCCC(=O)N/N=C/c1ccco1	n	n	n	n	55.7	n
CC(C)Sc1nnc(Nc2ccccc2)s1	n	69	n	n	59	n
O=[n+]1c2c(n([O-])c3ccccc31)CCCC2	n	n	n	n	n	n
Cc1cc(C)c(S(=O)(=O)NNC(=O)C2CCN(Cc3ccccc3)CC2)c(C)c1	n	n	n	n	n	n
CCC(=O)N(Cc1cc2cc(C)c(C)cc2[nH]c1=O)C1CCCCC1	n	81	n	n	69	n
O=C(O)CCNS(=O)(=O)c1ccc(Oc2ccccc2Cl)cc1	n	n	n	n	n	n
COCCn1nnnc1C(c1ccc2ncccc2c1)N1CCN(c2ccccc2F)CC1 (stereo unspecified)	x	n	x	n	n	n
CC1(CC(=O)O)C(=O)N=C2C=CC=CN21 (stereo unspecified)	n	x	n	x	x	x
COc1ccc(Cl)cc1N1C(=O)C2CCCN2C1c1ccccc1F (stereo unspecified)	n	n	n	n	n	n
Cc1ccc(-c2nnc(N(C)C(=O)c3ccncc3)s2)cn1	n	n	n	n	85.0	n
Cc1nc(CCN2C(=O)c3ccccc3C2=O)cs1	n	70	n	n	n	n
CC1=CCC(COC(=O)Nc2ccccc2)CC1 (stereo unspecified)	n	n	n	n	n	n
Cc1ccc(C(=O)CC(C(=O)O)n2cccn2)cc1 (stereo unspecified)	x	n	x	n	n	n
COCCNC(=O)C(c1ccco1)N(C(=O)Cn1nnc2ccccc21)c1cc(C)ccc1C (stereo unspecified)	n	n	n	n	n	n
O=C(CSc1nnc(-c2c[nH]c3ccccc23)o1)N(Cc1ccccc1)c1ccc(F)cc1	n	x	n	x	x	x
Cc1cc(C)nc(SCNC(=O)c2ccc(F)cc2)n1	n	62	n	n	n	n
CCOc1nc(SCCOc2ccccc2)nc(N(C)C)n1	x	n	x	n	n	n
O=C(NCCO)c1scc2c1OCCO2	n	n	n	n	n	n
O=[N+]([O-])c1cc(Cl)ccc1NCCNc1ncc(C(F)(F)F)cc1Cl	n	88	n	n	n	n

From PubChem
